Source: PMC4552634, “A New Set of Chemical Starting Points with Plasmodium falciparum Transmission-Blocking Potential for Antimalarial Drug Discovery” (PLoS ONE, 2015)
The campaign covered roughly 13,000 compounds. About 3,200 (25%) showed an effect of 50% or more. Some of the results follow.

test system: P. falciparum stage V gametocytes; set-up: BacTiter-Glo ATP luminescence viability of purified stage V gametocytes in 384-well plates, per cent inhibition versus DMSO; settings: 48 h, 5 µM; inhibitor

SMILES | % Inhibition
O=C(Nc1cccnc1)c1cc(-c2cccnc2)nc2ccc(Cl)cc12 [TCMDC-124361] | -11.56%
N=C(N)c1nc2ccccc2s1 [TCMDC-123945] | 9.097%
CCCCNC[C@@H](O)[C@H](Cc1ccccc1)NC(=O)c1cc(NCC)cc(N2CCCCS2(=O)=O)c1 [TCMDC-135177] | 4.465%
Cc1cnc(-c2ccc(NC(=O)c3coc4ccc(N5CC(C)N(C)C(C)C5)cc34)cc2)o1 (stereo not drawn) [TCMDC-141361] | 27.19%
Cc1cc(N[C@@H](CC(C)C)C(=O)NCc2cccs2)nc(Nc2ccccc2)n1 [TCMDC-134739] | -4.41%
Cc1ccc(F)c(OCC2CCN(c3ncc(C(=O)NC4CC4)cc3Cl)CC2)c1 [TCMDC-134038] | 21.14%
Cc1cccc2[nH]c(C3CCN(CC4CCN(C(=O)/C=C/c5ccc(Cl)c(Cl)c5)CC4)CC3)nc12 [TCMDC-140146] | -0.3523%
CC(C)Cc1nc(N)nc(N)c1-c1ccc(Cl)cc1 [TCMDC-137932] | 19.17%
CCC[C@@H](C(=O)NCCc1cccc(OC)c1)N1C(=O)c2c(ccc(OC)c2OC)C1C(=O)Nc1c(C)cccc1C (stereo partly shown) [TCMDC-141135] | 18.96%
O=C(O)C[C@H](NC(=O)CCCNC(=O)c1cccc(-c2ccc(Cl)c(Cl)c2)c1)C(=O)O [TCMDC-139508] | 11.45%
O=C(Nc1ccc(Cn2nc(Cl)c(N3CCCNCC3)cc2=O)cc1)Nc1ccc(-c2ccccc2)cc1 [TCMDC-141696] | -10.1%
N=c1n(Cc2ccc(Cl)cc2)c2ccccc2n1CC(O)c1ccc(Cl)c(Cl)c1 (stereo not shown) [TCMDC-123813] | 91.34%
CN(C)Cc1cccc2[nH]c(-c3csc(Cc4cc(Cl)ccc4OCc4ccccc4)n3)nc12 [TCMDC-132174] | 97.26%
COc1ccc(C2C(C(=O)Nc3cc(OC)c(OC)c(OC)c3)c3cc(OC)c(OC)cc3C(=O)N2C)cc1 (stereo not shown) [TCMDC-125141] | 92.28%
CC1(C)N=C(N)N=C(N)N1c1cccc(C(F)(F)F)c1 [TCMDC-124504] | -28.24%
Cc1cc(NC(=O)c2coc3cc(F)c(N4CC(C)N(C)C(C)C4)cc23)cnc1-c1ccc(C#N)cc1 (stereo not drawn) [TCMDC-141403] | -2.152%
COC(=O)c1cccc(NC(=O)NC2CCN(c3ccnc(Nc4cc(OC)c(OC)c(OC)c4)n3)C2)c1 (stereo not drawn) [TCMDC-133630] | -28.99%
NC1=NC2(CCCCC2)N(OCCCOc2cccc3ccccc23)C(N)=N1 [TCMDC-131649] | 49.63%
CCc1nc2c(cnn2CC)c(NC2CCOCC2)c1CNC(=O)N1CCOCC1 [TCMDC-136620] | 94.41%
